Screens (PubChem)
Compounds with a hit are over-represented: about 6.6% of the library has one in this group of screens.
BoNT-A LC inh2: BoNT/A light chain protease inhibitors, primary screen, biochemical, flow cytometry, MLPCN library | Botulinum neurotoxin type A light chain protease (Clostridium botulinum A str. ATCC 3502) | multiplex microsphere protease substrate cleavage | inhibition, % at 10 µM | 360,000 tested, 0.17% active; further: plate controls were buffer without enzyme for full effect and enzyme alone for no effect
Mtb FBA inh: Mtb FBA enzyme inhibitors, primary screen, biochemical, fluorescence, strain H37Rv | Fructose-bisphosphate aldolase (Mycobacterium tuberculosis (strain ATCC 25618 / H37Rv)), … | purified M. tuberculosis FBA, fluorescence read-out | inhibition, % at 1 µM | 360,000 tested, 2.3% active | AID 588726, 2011; in the data active means inhibition above about 27%;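 further: 0% = vehicle and 100% = reference inhibitor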
BoNT-F LC inh: BoNT/F light chain protease inhibitors, primary screen, biochemical, flow cytometry, MLPCN library; inhibition, % at 10 µM; 360,000 tested, 0.22% active; Botulinum neurotoxin type F light chain protease (Clostridium botulinum); Multiplex microsphere protease cleavage assay; in the data active means inhibition above about 35%, passing the limit was not always enough; inconclusive means no clear call, values can overlap the other calls; further: plate controls were buffer without enzyme for full effect and enzyme alone for no effect
Anthrax LF prot: Bacillus anthracis LF protease inhibitors, primary screen, biochemical, multiplex microsphere, MLPCN library; Lethal factor (Bacillus anthracis), P15917; multiplex microsphere protease cleavage assay; inhibition, % at 10 µM; 360,000 tested, 0.12% active; AID 588501, 2011; further: plate controls were buffer without enzyme for full effect and enzyme alone for no effect
GDH-TPI counter: GDH-TPI coupling enzyme inhibitors, primary screen, artefact control for M. tuberculosis FBA inhibitor project, biochemical, absorbance, full deck; GDH-TPI coupled enzyme counterscreen, NADH absorbance; inhibition, % at 4.8 µM; 360,000 tested, 1.2% active; in the data active means inhibition above about 30%;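 further: 0% = DMSO wells and 100% = wells lacking the enzyme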
Autofluor counter: counter-screen for toxin protease inhibitors: compound fluorescence; compound autofluorescence counterscreen, microsphere flow cytometry; stronger effect = higher value; fluorescence intensity (concentration not given with the values); 360,000 tested, 3.1% active; in the data active means fluorescence intensity above about 16000; inconclusive means no clear call, values can overlap the other calls
Active calls of the source: *; ? = inconclusive; . = no result shown; + = active, no number. Unless noted, no stated cut-off is given here; in the data, active means inhibition above about 30%; inconclusive means no clear call, values can overlap the other calls; inactive means below that.

SMILES	BoNT-A LC inh2	Mtb FBA inh	BoNT-F LC inh	Anthrax LF prot	GDH-TPI counter	Autofluor counter
O=C(N/C(=C\c1ccc([N+](=O)[O-])cc1)C(=O)N1CCCCC1)c1ccccc1Br	-0.3	1.1	-3.1	-1.4	16.4	2452
CCC1CCC(NC(=O)Nc2cccc(OC)c2)CC1 (stereo not drawn)	0.1	-1.7	2.3	-1.7	0.0	2151
CCCC(C)Sc1nc2c([nH]1)c(=S)n(C)c(=O)n2C (stereo not drawn)	0.6	-1.5	-1.8	-10.2	35.3*	3003
O=C(c1ccc(Cl)s1)N1CCc2ccccc21	-1.8	-1.0	-3.8	1.0	4.6	20271*
O=C1/C(=C/c2ccccc2)N=C(N2CCOCC2)N1c1cccc(Cl)c1	1.2	11.0	7.1	0.8	32.1*	10267
Cc1cccn2c(=O)c(/C=C(\C#N)C(=O)NCc3ccccc3)c(N3CCC(C(N)=O)CC3)nc12	0.1	14.8	4.1	-0.3	4.4	5481
CCOC(=O)C1=C(C)NC2=C(C(=O)C(C(=O)OC)C(C)C2)C1c1ccc(OC)c(O)c1 (stereo not drawn)	?	0.5	0.1	-3.3	13.3	23122*
CCOC(=O)C1C(=O)NC(N2CCN(Cc3ccccc3)CC2)=NC1c1ccccc1 (stereo not drawn)	-0.9	1.9	-8.4	-5.0	-6.7	11601
Oc1ccc(/C=N/Nc2nn3cnnc3c3ccccc23)cc1	-0.8	-3.3	0.3	-0.2	16.0	4700
O=C(NCc1cccnc1)/C(=C\c1ccc(-c2ccc(Br)cc2)o1)S(=O)(=O)c1ccccc1	0.0	-0.6	-2.7	-2.2	32.2*	2017
O=C(CN(Cc1ccccc1)S(=O)(=O)c1ccc2c(c1)OCCO2)Nc1ccc2c(c1)OCCO2	-0.4	0.9	-5.3	-6.8	9.4	4248
Cc1cc(C(=O)Nc2sc3c(c2C#N)CCC(C)C3)cs1 (stereo not drawn)	-2.1	2.1	-2.1	-1.5	11.8	17096*
Cc1ccc(C2CC(=O)c3cnc(N4CCN(c5ccccc5)CC4)nc3C2)cc1 (stereo not drawn)	-1.1	2.2	-6.5	-8.3	-1.0	9394
Cc1ccc(OCCC(=O)Nc2ccccc2C(=O)NC2CC2)cc1	5.6	6.5	7.9	0.8	2.5	4992
O=c1nc2ccccc2c2n1CC(CN1CCN(c3ccccc3F)CC1)N2 (stereo not drawn)	0.5	0.7	-5.1	8.8	6.9	2594
O=C(O)C1CCCCC1C(=O)NCc1ccccc1 (stereo not drawn)	0.6	-5.6	2.5	-0.6	-8.2	5715
CCOc1cc(S(=O)(=O)N2CC=C(c3ccc(F)cc3)CC2)c(OCC)cc1-n1cnnn1	-0.4	2.3	-2.7	-6.3	-5.6	9410
CC(=O)C1CCC2C3CCC4=CC(=O)CCC4(C)C3(F)C(O)CC12C (stereo not drawn)	0.0	-1.4	7.2	-7.6	2.2	3790
CC1SC(c2cccc(Cl)c2)NC1=O (stereo not drawn)	-0.6	1.2	-2.5	1.5	-7.0	24188*
COc1ccccc1NS(=O)(=O)c1cc(C(=O)N2CC(C)CC(C)C2)ccc1C (stereo not drawn)	?	-1.4	1.7	0.4	6.8	22186*
CCOc1ccc(OCCCC(=O)O)cc1	0.4	1.2	-0.8	-2.2	-12.1	20482*
COc1cc2[nH]c(=O)n(CCC(=O)NCCCN3CCN(c4ccccc4F)CC3)c(=O)c2cc1OC	-0.5	3.5	-1.8	-4.2	5.1	4364
COCCNC(=O)c1ccc(CN2CCC(Cc3ccccc3)CC2)cc1	0.4	-2.9	10.2	3.6	-4.9	3194
O=C(Nc1ccnc(-c2cccnc2)n1)c1cccc(Cl)c1Cl	-1.1	4.1	-1.2	-5.2	-11.5	22659*
Cn1ccc2c(/C=C/c3ccc(F)cc3)cc3c(c21)C1CCC3C1 (stereo not drawn)	14.8	8.1	-35.6	-12.4	.	4797
SMILES	BoNT-A LC inh2	Mtb FBA inh	BoNT-F LC inh	Anthrax LF prot	GDH-TPI counter	Autofluor counter
COC(=O)c1cnn(C(=O)c2cc(OC)ccc2Br)c1N	1.1	0.7	-2.1	-1.5	14.1	23297*
O=C(NCCCN1CCOCC1)c1sc2cc([N+](=O)[O-])ccc2c1Cl	1.0	53.9*	4.1	-0.2	3.7	3103
Cc1ccsc1/C=N/NC(=O)c1c[nH]c2ccccc12	-2.5	7.4	-26.4	-2.2	44.6*	5056
O=C(N/N=C/c1ccc[nH]1)c1cc2ccccc2cc1O	-0.4	-2.5	2.8	-2.3	37.0*	4392
COc1cc(C2NC(=O)NC(C)=C2C(=O)OCC2CCCCC2)cc(Cl)c1O (stereo not drawn)	-2.4	1.1	-16.6	18.2	16.9	3309
Nc1ccn([C@@H]2O[C@H](C(=O)NCc3ccc4c(c3)OCO4)[C@@H](O)[C@H]2O)c(=O)n1	-0.9	-1.3	-12.3	-13.5	.	5534
COc1ccc(C2OC(=O)CC2C(=O)NC2CCCC(C)C2C)cc1OC (stereo not drawn)	0.0	3.4	6.0	5.6	-4.0	9223
CCCCCCCCN1C(=O)[C@H](CC(=O)N2CCCC2)C[C@@]2(C(=O)OC)CCCCC=C12	0.2	.	-0.3	10.0	.	6142
CCOC(=O)c1ccc2nc(NC(=O)c3cccs3)sc2c1	-0.8	25.2	-7.5	-3.7	37.8*	4082
CC(C)(C)NC(=O)C(c1ccc(-c2ccccc2)cc1)N(C[C@H]1CC[C@@H]([C@@H]2CC[C@H](CO)O2)O1)C(=O)c1ccc(C(C)(C)C)cc1 (stereo partly drawn)	0.2	1.0	-0.2	0.0	-9.1	3732
Cc1cc(C(=O)N/N=C/c2c(C)[nH]c3ccccc23)n[nH]1	.	-0.6	.	.	55.9*	.
NC(=O)C1CCN(C(=O)CNC(=O)c2ccc(F)cc2)CC1	0.2	-0.8	3.9	-3.8	0.9	3504
CSc1ccc(/C=N/NC(=O)c2cc(O)cc(O)c2)cc1	-0.2	1.8	-4.2	-2.0	48.9*	2179
Cn1c(COc2ccccc2)nnc1SCC(=O)Nc1ccc(N2CCOCC2)c(Cl)c1	?	0.6	-4.7	-4.3	3.8	17200*
COCCNc1nc(Nc2ccc(C(=O)OC)cc2)c2sccc2n1	0.3	5.0	1.1	-3.1	31.0*	2815
CCOC(=O)C(=CNc1cccc(N)n1)C(=O)OCC	-0.7	0.8	-1.5	-10.3	25.4	20625*
CC(C)(C)N1C(=O)c2ccc(C(=O)Nc3cc(C(=O)O)cc(C(=O)O)c3)cc2C1=O	-0.6	4.5	24.5	19.4	11.1	3826
C=C1CC2C=C(NC(C)=O)CC(C1)C2 (stereo not drawn)	-0.4	-0.5	-1.3	-3.0	-1.9	22238*
Cc1cc(=O)oc2cc(OCC(=O)N/N=C/c3ccccc3O)ccc12	-0.6	1.8	2.3	-0.1	2.2	5861
Cc1cc(=O)oc2c(C(=O)/C=C\c3cccs3)c(O)ccc12	0.0	1.2	-2.9	-1.2	42.1*	2364
N#Cc1c(-c2ccccc2)cc(C2CC2)nc1N	-0.2	13.3	-2.5	-1.7	15.0	7239
